PKM2 act = increases activity of human pyruvate kinase M2. purified PKM2, Kinase-Glo ATP luminescence, activation; response scale: 0% is enzyme alone, no compound. hit rate 0.34% among 260,000. P14618. Potency, µM (doses to about 57.5 µM), hits mostly activators. AID 1631; further: nearly all actives have a fitted effect of over 55% in size
Target sequence (P14618 whole entry, looked up): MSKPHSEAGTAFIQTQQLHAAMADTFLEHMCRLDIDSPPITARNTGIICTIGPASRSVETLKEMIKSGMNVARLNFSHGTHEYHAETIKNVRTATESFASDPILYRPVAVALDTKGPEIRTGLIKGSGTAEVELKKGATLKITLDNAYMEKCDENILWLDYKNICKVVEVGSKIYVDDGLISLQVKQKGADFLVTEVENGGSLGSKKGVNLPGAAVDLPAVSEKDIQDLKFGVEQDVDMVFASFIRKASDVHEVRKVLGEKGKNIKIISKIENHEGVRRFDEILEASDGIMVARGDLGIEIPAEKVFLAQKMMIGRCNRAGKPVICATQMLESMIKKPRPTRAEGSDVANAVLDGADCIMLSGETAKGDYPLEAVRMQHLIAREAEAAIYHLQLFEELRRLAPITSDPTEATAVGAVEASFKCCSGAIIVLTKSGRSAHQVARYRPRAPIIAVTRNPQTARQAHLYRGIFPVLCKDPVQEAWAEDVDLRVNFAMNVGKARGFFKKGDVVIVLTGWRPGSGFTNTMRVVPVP
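ATP formation by purified human PK-M2, quantified via coupled luciferase luminescence after 1 h at room temperature with 0.1 mM ADP and 0.5 mM PEP final.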
Vif-A3G inh = blocks the Vif interaction with human APOBEC3G; hit rate 0.076% among 410,000; Q9HC16; HeLa A3G-eYFP + Vif (tagged APOBEC3G with the HIV-1 protein that degrades it), YFP fluorescence, overnight; Potency, µM (doses to about 46.1 µM), actives largely listed as inhibitors; further: nearly all actives have a fitted effect of over 60% in size
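Read-out is eYFP fluorescence (Ex 488/Em 500-530) from Vif-expressing HeLa A3G-eYFP cells; more signal means A3G escaped Vif-mediated degradation. Cells plated overnight, compound pinned in, incubated overnight at 37 deg C.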
Vif-APOBEC3F blk = blocks the Vif interaction with APOBEC3F; hit rate 0.2% among 390,000; Potency, µM (top dose mostly 46.1 µM); HeLa A3F-eYFP + Vif (tagged APOBEC3F with the HIV-1 protein that degrades it), YFP fluorescence increase; further: nearly all actives have a fitted effect of over 65% in size
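Fluorescence increase (Ex 488/Em 500-530) after overnight compound treatment at 37 deg C flags inhibition of Vif-driven A3F-eYFP loss in stable HeLa A3F-eYFP/Vif cells seeded overnight beforehand.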
IL2 activator = activators of IL-2; IL-2 activation reporter assay, cell-based qHTS; stimulated with anti-CD3/CD4/CD28 beads; in transgenic mouse T cells; hit rate 0.065% among 360,000; activation, % (series mostly up to about 46 µM); in the data active means activation above about 50%; inconclusive means mostly about 30% to 49%
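Quantitative HTS in unstimulated transgenic mouse T cells, with memory T cells as non-tolerant control and PMA/ionomycin as tolerance-bypass control. Compound pretreatment lasted 60 minutes before 18 h bead stimulation; EGFP/DsRed fluorescence read.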
GoLoco inh red = blocks human Gai1 binding to RGS12 GoLoco peptide, red readout. P63096. Gai1:RGS12 GoLoco peptide FP, rhodamine, 10 min. Potency, µM (highest dose often 61.6 µM), most hits filed as inhibitors. hit rate 0.44% among 230,000; active means well fitted inhibition curve with a large enough effect, not every such curve was filed as active; inactive means no such curve, though single readings can be large or run the other way; further: nearly all actives have a fitted effect of over 30% in size
KAT2A inh = blocks human GCN5L2 histone acetyltransferase; Q92830; GCN5L2 HAT assay, ThioGlo1 CoA-SH fluorescence; Potency, µM (highest dose often 58.9 µM), usual class: inhibitors; hit rate 0.21% among 390,000; AID 504327
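qHTS, 1536-well. 20nM enzyme, pH 7.5 HEPES/EDTA/Tween-20 buffer; 15 min compound preinc., RT. Start: 75uM H3(1-25), 70uM AcCoA, 50uM ThioGlo1. Read Ex340/Em540 at t=0 (autofluorescence flag) and t=20 min.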
Each line names hits and unclear results; the compound was inactive in the other large screens. Rows were chosen to be rich in hits. Some 0.77% of all compounds tested hit in one or more screens of this group. Unless noted, the call rests on the fitted dose curve; in most records, active means well fitted curve in the direction sought with a large enough effect; inconclusive means small, poorly fitted or top-dose-only effect, or another doubt; inactive means no such curve, though single readings can be large; an effect the other way counts as inactive or inconclusive.

COc1ccc(CCNC(=O)NCc2noc3ccccc23)c(OC)c1	none (no result: PKM2 act, IL2 activator, GoLoco inh red)
Cc1cccc(C)c1NC(=S)NC(C)CCc1ccccc1 (centres undefined)	Vif-APOBEC3F blk 7.08µM
CC(C)(C)C(=O)c1c(N)[nH]c(C(=O)c2ccccc2)c1-c1ccc(Cl)cc1Cl	none (no result: PKM2 act, Vif-A3G inh, Vif-APOBEC3F blk, GoLoco inh red, KAT2A inh)
CC(C)NC(=O)c1nn(C)c2c1CS(=O)(=O)c1ccccc1-2	none (no result: PKM2 act, IL2 activator, GoLoco inh red)
Cc1ccc(N(CC(=O)NC2CCCCC2)C(=O)c2ccc(C)s2)cc1	KAT2A inh 3.98µM
Cc1cccc(N2CCN(C(=O)c3nn(C)c4c3CS(=O)(=O)c3ccccc3-4)CC2)c1C	none (no result: PKM2 act, GoLoco inh red)
Cc1ccc(NC(=S)NC(C)CCc2ccccc2)cc1C (centres undefined)	none
CCC(C(=O)O)c1ccccc1 (centres undefined)	GoLoco inh red 28µM (no result: PKM2 act, Vif-A3G inh, Vif-APOBEC3F blk, IL2 activator)
Cc1cc(C)n2c(=S)[nH]nc2n1	KAT2A inh 25µM
CC(C)c1ccc(C2CC(c3ccc(Br)cc3)=NN2C(N)=S)cc1 (centres undefined)	PKM2 act inconclusive
O=C(C[n+]1cccc(C(=O)Nc2ccccc2)c1)c1ccc(Cl)cc1	none (no result: PKM2 act, Vif-A3G inh, Vif-APOBEC3F blk, GoLoco inh red, KAT2A inh)
Cc1ccc(-c2nc3ccc(Br)cn3c2Cc2ccccc2)cc1	none (no result: PKM2 act, Vif-APOBEC3F blk, GoLoco inh red, KAT2A inh)
Cc1cc(C(=O)O)ccc1-c1ccc(/C=C2\NC(=O)N(Cc3ccccc3Cl)C2=O)o1	PKM2 act 20µM, KAT2A inh inconclusive
O=C(COc1ccc(S(=O)(=O)N2CCOCC2)cc1Cl)NCc1ccco1	Vif-APOBEC3F blk inconclusive (no result: GoLoco inh red)
Cc1ccc(/C=C/C2=Cc3c(sc(NC(=O)CSc4n[nH]c(N)n4)c3C#N)C(C)(C)C2)o1	PKM2 act 4.47µM (no result: Vif-A3G inh, Vif-APOBEC3F blk, IL2 activator)
Cc1ccc2nccc(/C=C/c3ccc(N(C)C)cc3)c2c1	Vif-A3G inh 3.55µM (no result: PKM2 act, Vif-APOBEC3F blk, IL2 activator, GoLoco inh red, KAT2A inh)
COc1ccc2cc3c(N)nn(C(=O)c4ccccc4Cl)c3nc2c1	PKM2 act 20µM
Cc1cc2c(N=O)c(NO)ccc2[nH]1	Vif-A3G inh 5.62µM, Vif-APOBEC3F blk inconclusive
CCCCCCNC(=O)CNC(=S)N(Cc1cccs1)C1CCCCC1	none (no result: PKM2 act, GoLoco inh red)
Cc1cc(C)n2cnnc2n1	none
CCOC(=O)N1CCC(Nc2nc3ccccc3n3nnnc23)CC1	Vif-APOBEC3F blk 10µM
COc1nccnc1NS(=O)(=O)c1ccc(N/C=C2\CCCCC2=O)cc1	none (no result: PKM2 act)
CC(=O)Nc1ccc2c(c1)C(=Nc1ccc(C(=O)O)cc1)c1ccccc1-2	none (no result: PKM2 act, Vif-A3G inh, Vif-APOBEC3F blk, IL2 activator, KAT2A inh)
Cc1cccc(NC(=O)c2cccc(N3C(=O)CCC3=O)c2)c1	none (no result: GoLoco inh red)
Cc1ccc(C2C3=C(CCCC3=O)Nc3[nH]c(=S)[nH]c(=O)c32)cc1 (centres undefined)	KAT2A inh 22µM
S=C(NCc1ccco1)Nc1ccccn1	Vif-APOBEC3F blk inconclusive
CN(C)c1ccc(C2N(c3ccc(F)cc3)C(=O)C3CCCN32)cc1 (centres undefined)	none
CC1(C)CC(N2CCCC2)=CC(=[N+]2CCCCC2)C1	GoLoco inh red 6.31µM
Cc1ccc(NC(=O)CSc2ncn(-c3ccccc3)n2)cc1C	none
CN(C)c1ccc(/C=C(\C#N)C(=O)Nc2nc3c(s2)CCN(Cc2ccccc2)C3)cc1	Vif-A3G inh inconclusive, IL2 activator 59.2
CSC1=NS(=O)(=O)c2c(C)nn(C)c2S1	KAT2A inh 28µM
COc1ccccc1N1C(=O)S/C(=C\c2ccc(C)s2)C1=O	Vif-A3G inh inconclusive, Vif-APOBEC3F blk inconclusive, IL2 activator 88.3 (no result: GoLoco inh red)
C[N+](C)(C)CCC(=O)N1C/C(=C/c2ccccc2)C(=O)/C(=C\c2ccccc2)C1	Vif-A3G inh 7.94µM, Vif-APOBEC3F blk inconclusive (no result: PKM2 act, GoLoco inh red, KAT2A inh)
CC(Nc1oc(-c2ccc(COc3ccccc3)o2)nc1C#N)c1ccccc1 (centres undefined)	Vif-APOBEC3F blk 10µM (no result: PKM2 act, IL2 activator, GoLoco inh red)
CC(Oc1ccc2cc(-c3ccccc3)c(=O)oc2c1)C(=O)NCC1CCC(C(=O)O)CC1 (centres undefined)	KAT2A inh 32µM (no result: GoLoco inh red)
Cc1ccc(-n2cccc2/C=C2/NC(=O)N(CC(=O)Nc3cccc(C)c3)C2=O)cc1	GoLoco inh red 7.94µM
CCC(C(N)=O)c1ccccc1 (centres undefined)	none (no result: PKM2 act, Vif-A3G inh, Vif-APOBEC3F blk, IL2 activator)
CC(=O)c1c(COC(=O)c2cccnc2)nc2ccccc2[n+]1[O-]	GoLoco inh red 8.9µM
Cc1nn(C)cc1C1C2=C(CC(C)(C)CC2=O)N(c2ccccc2)C2=C1C(=O)CC(C)(C)C2	none
